Rows were chosen to be rich in hits. Some 9.4% of all compounds tested hit in one or more screens of this group.
Rab9 promoter act: activates the Rab9 promoter | 320,000 tested, 2.8% active | AID 485297 | Potency, µM (series often up to 9.22 µM), for the others: top-dose activation, negative = inhibition, hits mostly activators | Huh7 Rab9 promoter-luciferase reporter, luminescence, 24 h; note: % of control where 0% means no effect; nearly all actives have a fitted effect of over 60% in size
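Luminescence from Amplite-detected luciferase (10 minutes, ambient) reports Rab9 promoter activation. Before that, stable Rab9-luciferase Huh7 cells (1500/well, reduced-serum OP-MEM I plus 10% FBS) were exposed to compound for 24 hours at 37C.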
SMN2 splice enh: enhancers of SMN2 splice variant expression; HEK293 SMN2-luciferase splicing reporter, luminescence, 30-36 h; Potency, µM (titrated, usually from 46.1 µM), inactives show top-dose activity change, positive = activation, hits mostly activators; 210,000 tested, 2.8% active; note: % of control where 0% means no effect; nearly all actives have a fitted effect of over 55% in size
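qHTS luciferase splicing reporter: luminescence rises when SMN2 exon 7 is included in transfected HEK293 cells. Compound exposure lasted 30-36 h at 37C, with 4.5 mM final sodium butyrate as control, followed by a ONE-Glo read.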
FLuc modulator: inhibits or activates purified firefly luciferase, miR-21 counter-screen | 360,000 tested, 6.9% active | AID 588342 | purified FLuc, Km substrates, luminescence inhibition | Potency, µM (top dose mostly 57.5 µM), inactives show at the highest dose activity change, negative = inhibition, usual class: inhibitors | P08659;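 note: plate controls were vehicle for no effect and reference inhibitor for full effect; nearly all actives have a fitted effect of over 55% in size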
Target sequence (P08659 whole entry, looked up): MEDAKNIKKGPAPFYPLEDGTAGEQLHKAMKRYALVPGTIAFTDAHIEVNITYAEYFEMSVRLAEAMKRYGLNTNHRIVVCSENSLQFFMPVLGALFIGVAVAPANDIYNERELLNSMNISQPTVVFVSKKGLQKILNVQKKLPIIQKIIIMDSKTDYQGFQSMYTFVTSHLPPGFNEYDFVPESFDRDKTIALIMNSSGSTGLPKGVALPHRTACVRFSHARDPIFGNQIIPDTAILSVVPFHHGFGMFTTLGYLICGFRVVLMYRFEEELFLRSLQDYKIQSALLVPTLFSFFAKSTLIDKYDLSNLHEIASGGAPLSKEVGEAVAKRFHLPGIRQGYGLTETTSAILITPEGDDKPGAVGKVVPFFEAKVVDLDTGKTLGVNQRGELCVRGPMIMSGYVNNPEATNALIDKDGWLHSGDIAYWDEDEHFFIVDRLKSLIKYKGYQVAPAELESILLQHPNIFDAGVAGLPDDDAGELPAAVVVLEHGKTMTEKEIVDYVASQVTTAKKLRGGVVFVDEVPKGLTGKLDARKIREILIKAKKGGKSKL
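Biochemical qHTS of compounds, final roughly 60 µM downward over six points, against 10 nM purified firefly luciferase using Km concentrations of substrates (10 uM D-luciferin, 10 uM ATP) in Tris acetate pH 7.5 buffer; luminescence output.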
ELG1 DNA repair: inhibitors of ELG1-dependent DNA repair in HEK293T cells; HEK293T ELG1-luciferase reporter, luminescence, 16 h; DNA damage induced by 5-fluorouridine; Potency, µM (series often up to 46.1 µM), without a hit: at the top dose activity change, negative = inhibition, hits mostly inhibitors; 330,000 tested, 2.3% active; note: % is set by controls: 0 for no effect and ±100 for the full control effect; nearly all actives have a fitted effect of over 55% in size
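Step one: seed 2,000 cells per well. Step two: pin-transfer compound or DMSO alongside 5-fluorouridine. Step three: incubate 16 hr, 37 °C, 5% CO2. Step four: add ONE-Glo, wait 30 min, read luminescence.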
NPC1 promoter act: activates the NPC1 promoter. Potency, µM (series often up to 9.22 µM), for inactives: top-dose activation, most hits filed as activators. Huh7 NPC1 promoter luciferase reporter, 24 h. 320,000 tested, 2.4% active. AID 485313; note: % of control where 0% means no effect; nearly all actives have a fitted effect of over 60% in size
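Stable NPC1-promoter luciferase Huh7 line; cpd (DMSO) 24 h, 37 °C, 5% CO2; Amplite luciferase reagent 10 min RT; luminescence readout. qHTS format.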
ELG1 genotoxic: genotoxicity induction in ELG1-luciferase HEK293T cells; HEK293T ELG1-luciferase reporter, luminescence, 16 h; Potency, µM (titrated, usually from 46 µM), inactives show top-dose activity change, positive = activation, actives largely listed as activators; 330,000 tested, 1.3% active; AID 504466; note: % of control where 0% means no effect; nearly all actives have a fitted effect of over 60% in size
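Cells (2,000/well) expressing the ELG1-luciferase fusion are dosed by pin tool and kept 16 hr at 37 °C, 5% CO2. Signal comes from ONE-Glo luciferase reagent after 30 min at room temperature.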
* hit, by the source's call; ? = inconclusive; . = no result given; [ ] = remark or other dose. Calls come from the whole dose curve; as a rule, active = well fitted curve in the direction sought with a large enough effect; inconclusive = small, poorly fitted or top-dose-only effect, or another doubt; inactive = no such curve, though single readings can be large; an effect the other way counts as inactive or inconclusive. Potency is the fitted concentration of half-maximal effect.

SMILES	Rab9 promoter act	SMN2 splice enh	FLuc modulator	ELG1 DNA repair	NPC1 promoter act	ELG1 genotoxic
CCOc1ccccc1NC(=O)Cn1cc(C(=O)c2ccc(Cl)cc2)c(=O)c2ccc(C)nc21	.	.	2%	.	.	.
CCOC(=O)c1cc(-c2ccc(F)cc2)n(CCC(=O)Nc2cc(OC)cc(OC)c2)c1C	.	.	-7%	.	.	.
CCCC(=O)NCc1nc2cccnc2n1Cc1ccc(F)cc1	.	.	2%	.	.	.
CCOc1ccccc1NC(=O)Nc1cccc(C(C)=O)c1	7%	-1%	24µM*	-8%	-2%	14%
CC(N)(Cc1ccc(O)c(O)c1)C(=O)O (configuration not stated)	1%[46.1 µM]	-26%	.	.	-7%[46.1 µM]	.
Cn1c(=O)c2c(nc(NCc3ccc4c(c3)OCO4)n2Cc2ccccc2)n(C)c1=O	-22%	-36%	-1%	16µM*	-5%	-10%
COc1cccc(NC(=O)CSc2nnc(COc3ccc4c(c3)CCCC4)o2)c1	1%	1%	21µM*	-13%	12%	-1%
Cc1ccc(-c2cc(C(=O)OCC(=O)c3ccccc3)c3cccc(Cl)c3n2)cc1	.	-11%	-4%	.	.	.
O=C(Cn1ncc2c(Cl)cccc21)NCc1cccc(Br)c1	.	.	4.8µM*	.	.	.
Cc1cccc(-c2nnc(C3CCN(S(=O)(=O)c4cccc(Cl)c4)CC3)o2)c1	.	-14%	?	.	.	.
CCOC(=O)CSc1nc2cc3c(cc2cc1C#N)OCCO3	?	5.6µM*	?	?	2µM*	6.5µM*
COc1ccc(NC(=O)O/N=C/c2c(C)nn(C(C)(C)C)c2C)cc1	0.32µM*	.	0.38µM*	?	0.35µM*	1.6µM*
O=C(NS(=O)(=O)Nc1ccccc1)C1=C(N2CCCC2)COC1=O	.	.	.	29%	.	1%
O=C(CCSc1ccc(Cl)cc1)N1CCCCCC1	3.5µM*	7%	19µM*	?	?	14%
O=C(c1cc(-c2ccc(O)cc2)on1)N1CCN(c2ccccc2)CC1	7%	-18%	?	-11%	-1%	-14%
COc1ccc2c(CCNC(=O)/C=C/c3ccc(OC)c(OC)c3)c[nH]c2c1	0%	.	-6%	23µM*	-11%	-7%
O=c1c2ccccc2nnn1CSc1ccccc1	0.56µM*	7.9µM*	1.9µM*	?	1µM*	?
CCc1cccc(NC(=O)CCN2C(=O)c3ccccc3Sc3ncccc32)c1	.	.	-4%	.	.	.
O=C(Cn1c(=O)n(Cc2ccc(F)cc2)c(=O)c2sc3ccccc3c21)NCc1ccccc1Cl	.	4%	0%	.	.	.
O=C(CSc1nc2c([nH]c3ccccc32)c(=O)n1-c1ccccc1)N1CCc2ccccc21	.	.	-3%	.	.	.
O=C1CN(C(=O)c2ccc(Cl)cc2Cl)C(c2ccc(F)cc2)c2cc(F)ccc2N1 (configuration not stated)	.	-16%	4%	.	.	.
Cc1ccc(NC(=O)CSc2nc3ccccc3c(=O)n2CCCC(=O)N2CCCC2)cc1	-7%	-18%	-1%	-18%	-17%	-2%
Cc1cccc2nc(-c3cccc(NC(=O)c4ccc(Cl)cc4)c3)cn12	-1%	-12%	6µM*	?	-2%	-7%
Cc1ccc(OCC(=O)N2CCCCCC2)c(C)c1	13%	7.1µM*	-22%	?	19%	?
CCCSc1nnc2c(n1)OC(c1sccc1C)Nc1ccccc1-2 (configuration not stated)	.	3.2µM*	?	.	.	.
SMILES	Rab9 promoter act	SMN2 splice enh	FLuc modulator	ELG1 DNA repair	NPC1 promoter act	ELG1 genotoxic
Cc1ccc(C(=O)c2sc3nc4c(cc3c2N)CCC4)cc1	2.2µM*	7.9µM*	?	?	1.8µM*	?
CCOc1cc(N2CCOCC2)c(OCC)cc1NC(=O)c1nc2nc(C)cc(C)n2n1	-5%	10%	2%	7.9µM*	-11%	-12%
O=C(NNC(=O)c1ccccc1OCc1ccccc1)c1ccccc1F	29%	.	21µM*	?	?	23%
CC(C)C(=O)Nc1ccc(NC(=O)c2cccs2)cn1	?	7%	?	?	?	18µM*
Cc1nc(-n2nc(C)c(CCC(C)C)c2C)sc1C(=O)Nc1ccc(Br)cc1	.	.	-2%	.	.	.
CC(=O)Cc1nsc(NC(=O)c2ccc(-c3cc(C(F)(F)F)ccc3Cl)o2)n1	-16%	?	-18%	-17%	-14%	-12%
CC(=O)c1cccc(N2C(=O)CN(S(C)(=O)=O)CC2(C)C(=O)NC2CCCC2)c1 (configuration not stated)	.	.	0%	.	.	.
CCOP(=O)(OCC)/C(=N/OC(=O)c1ccc(Cl)cc1Cl)C(N)=O	-4%	.	-18%	2%	-11%	1%
Oc1cccc2ccc(/C=C/c3cccs3)nc12	2.8µM*	25%	2.1µM*	?	?	2.2µM*
Cc1ccsc1/C=N/NC(=O)c1ccccn1	2.5µM*	11µM*	8.5µM*	?	2µM*	?
O=C(NC1CCCCC1)c1cc(S(=O)(=O)N2CCCC2)ccc1Cl	-7%	.	1%	7%	-6%	-8%
CC(C)CC(=O)Nc1c(C(=O)N2CCN(c3ccccc3F)CC2)oc2ccccc12	.	.	-15%	.	.	.
CCOC(=O)c1sc(-c2ccc(Cl)cc2Cl)nc1O	-1%	.	17µM*	-1%	-5%	2%
CCN1CCN(C(=O)CNC(=O)c2nn(-c3ccc(OC)cc3)c(=O)c3ccccc23)CC1	6%	.	4.8µM*	?	0%	15%
CCn1cc(C(=O)N(C)c2ccc(C(C)C)cc2)c2cc(OC)c(OC)cc2c1=O	.	-1%	-4%	.	.	.
COc1cc(/C=C2\SC(=S)N(NC(=O)c3ccncc3)C2=O)ccc1O	-14%	.	17µM*	2%	-2%	0%
COc1ccc(C(=O)/C=C2\Sc3ccccc3N2C)cc1	0.89µM*	7.9µM*	1.2µM*	?	0.71µM*	1.6µM*
